“And” between values parts separate entries of the source, which are not always exact repeats. Equal values may be shown once. About 2,000 (36%) of roughly 5,500 compounds were called active. Not shown: some 18% with an inconclusive outcome. No stated cut-off is given here; in the data, active means normalized growth mostly below about 0.91 (no sharp cut-off); inconclusive means no clear call, values can overlap the other calls; inactive means mostly above about 0.92. Some of the results follow.
Assay: chemical genetic growth profiling, strain panel (AID 1159580);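 further: tested at 20 µM; growth read once vehicle control cultures reached saturation at 30 °C; 1 = growth at the plate median or of vehicle wells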
Settings: growth OD

Measured: normalized growth

CCCOc1ccccc1-c1nc2n[nH]nc2c(=O)[nH]1
inactive: S. cerevisiae deletion strains, locus YJL187C, strain SWE1 (second series), stronger effect = lower value 0.992 | S. cerevisiae deletion strains, locus YJL187C, strain SWE1, stronger effect = lower value 1 | S. cerevisiae deletion strains, locus YJR043C, strain POL32, stronger effect = lower value 0.995 | S. cerevisiae deletion strains, locus YJR075W, strain HOC1, stronger effect = lower value 0.979 | S. cerevisiae deletion strains, locus YKL009W, strain mrt4, stronger effect = lower value 1 | S. cerevisiae deletion strains, locus YKL068W, stronger effect = lower value 0.999 | S. cerevisiae deletion strains, locus YKL085W, strain MDH1 (second series), stronger effect = lower value 1 | S. cerevisiae deletion strains, locus YKL085W, strain MDH1, stronger effect = lower value 1 | S. cerevisiae deletion strains, locus YKL160W, strain elf1, stronger effect = lower value 0.974 | S. cerevisiae deletion strains, locus YKL190W, strain CNB1, stronger effect = lower value 1 | S. cerevisiae deletion strains, locus YKR001C, strain vps1, stronger effect = lower value 1.01 | S. cerevisiae deletion strains, locus YKR026C, strain gcn3, stronger effect = lower value 1 | S. cerevisiae deletion strains, locus YKR091W, strain srl3, stronger effect = lower value 1 | S. cerevisiae deletion strains, locus YLL001W, strain dnm1, stronger effect = lower value 0.995 | S. cerevisiae deletion strains, locus YLL026W, stronger effect = lower value 1.01 | S. cerevisiae deletion strains, locus YLL041C, strain sdh2, stronger effect = lower value 0.994 | S. cerevisiae deletion strains, locus YLR027C, strain aat2, stronger effect = lower value 1.01 | S. cerevisiae deletion strains, locus YLR039C, strain RIC1, stronger effect = lower value 1.05 | S. cerevisiae deletion strains, locus YLR058C, strain SHM2, stronger effect = lower value 0.997 | S. cerevisiae deletion strains, locus YLR102C, strain apc9, stronger effect = lower value 1.01 | S. cerevisiae deletion strains, locus YLR221C, strain rsa3, stronger effect = lower value 0.995 | S. cerevisiae deletion strains, locus YLR258W, strain gsy2, stronger effect = lower value 1.03 | S. cerevisiae deletion strains, locus YLR262C, strain YPT6 (second series), stronger effect = lower value 0.997 | S. cerevisiae deletion strains, locus YLR262C, strain YPT6, stronger effect = lower value 1.02 | S. cerevisiae deletion strains, locus YLR268W, strain sec22, stronger effect = lower value 1.01 | S. cerevisiae deletion strains, locus YLR320W, strain mms22, stronger effect = lower value 1.02 | S. cerevisiae deletion strains, locus YLR330W, strain CHS5, stronger effect = lower value 1.01 | S. cerevisiae deletion strains, locus YLR342W, strain FKS1 (second series), stronger effect = lower value 1.04 | S. cerevisiae deletion strains, locus YLR342W, strain FKS1, stronger effect = lower value 1.01 | S. cerevisiae deletion strains, locus YLR357W, strain rsc2, stronger effect = lower value 1.01 | S. cerevisiae deletion strains, locus YLR370C, strain arc18, stronger effect = lower value 0.996 | S. cerevisiae deletion strains, locus YLR371W, strain rom2, stronger effect = lower value 1.02 | S. cerevisiae deletion strains, locus YLR384C, strain iki3, stronger effect = lower value 1 | S. cerevisiae deletion strains, locus YLR418C, strain cdc73, stronger effect = lower value 1.02 | S. cerevisiae deletion strains, locus YML016C, strain PPZ1, stronger effect = lower value 1 | S. cerevisiae deletion strains, locus YML032C, strain rad52, stronger effect = lower value 1.02 | S. cerevisiae deletion strains, locus YML120C, strain ndi1, stronger effect = lower value 0.997 | S. cerevisiae deletion strains, locus YML124C, strain tub3, stronger effect = lower value 1 | S. cerevisiae deletion strains, locus YMR058W, strain fet3, stronger effect = lower value 1.01 | S. cerevisiae deletion strains, locus YMR078C, strain ctf18, stronger effect = lower value 1.01 | S. cerevisiae deletion strains, locus YMR125W, strain sto1, stronger effect = lower value 1.01 | S. cerevisiae deletion strains, locus YMR129W, stronger effect = lower value 1 | S. cerevisiae deletion strains, locus YMR205C, strain PFK2, stronger effect = lower value 1.03 | S. cerevisiae deletion strains, locus YMR223W, strain ubp8, stronger effect = lower value 1.01 | S. cerevisiae deletion strains, locus YMR231W, strain pep5, stronger effect = lower value 1.01 | S. cerevisiae deletion strains, locus YMR307W, strain GAS1, stronger effect = lower value 1.08 and 0.984 | S. cerevisiae deletion strains, locus YNL067W, strain RPL9B, stronger effect = lower value 1 | S. cerevisiae deletion strains, locus YNL071W, strain lat1, stronger effect = lower value 1 | S. cerevisiae deletion strains, locus YNL153C, strain GIM3, stronger effect = lower value 1.04 | S. cerevisiae deletion strains, locus YNL175C, strain NOP13, stronger effect = lower value 1.02 | S. cerevisiae deletion strains, locus YNL197C, strain WHI3, stronger effect = lower value 1.01 | S. cerevisiae deletion strains, locus YNL209W, strain ssb2, stronger effect = lower value 1 | S. cerevisiae deletion strains, locus YNL224C, strain SQS1, stronger effect = lower value 1 | S. cerevisiae deletion strains, locus YNL233W, strain BNI4, stronger effect = lower value 0.995 | S. cerevisiae deletion strains, locus YNL248C, strain rpa49, stronger effect = lower value 0.957 | S. cerevisiae deletion strains, locus YNL250W, strain rad50, stronger effect = lower value 1 | S. cerevisiae deletion strains, locus YNL271C, strain bni1, stronger effect = lower value 1.01 | S. cerevisiae deletion strains, locus YNL298W, strain CLA4, stronger effect = lower value 1.02 | S. cerevisiae deletion strains, locus YNL307C, strain MCK1, stronger effect = lower value 1.02 | S. cerevisiae deletion strains, locus YNL322C, strain KRE1 (second series), stronger effect = lower value 0.998 | S. cerevisiae deletion strains, locus YNR049C, strain mso1, stronger effect = lower value 1 | S. cerevisiae deletion strains, locus YNR052C, strain pop2, stronger effect = lower value 1.01 | S. cerevisiae deletion strains, locus YOL006C, strain TOP1, stronger effect = lower value 1 | S. cerevisiae deletion strains, locus YOL012C, strain htz1 1.16 | S. cerevisiae deletion strains, locus YOL147C, strain pex11, stronger effect = lower value 1.01 | S. cerevisiae deletion strains, locus YOR001W, strain rrp6, stronger effect = lower value 0.971 | S. cerevisiae deletion strains, locus YOR061W, strain CKA2, stronger effect = lower value 1.01 | S. cerevisiae deletion strains, locus YOR069W, strain VPS5, stronger effect = lower value 1 | S. cerevisiae deletion strains, locus YOR070C, strain gyp1, stronger effect = lower value 0.999 | S. cerevisiae deletion strains, locus YOR080W, strain dia2, stronger effect = lower value 1.01 | S. cerevisiae deletion strains, locus YOR083W, strain WHI5 (second series), stronger effect = lower value 1.02 | S. cerevisiae deletion strains, locus YOR083W, strain WHI5, stronger effect = lower value 0.962 | S. cerevisiae deletion strains, locus YOR106W, strain vam3, stronger effect = lower value 0.981 | S. cerevisiae deletion strains, locus YOR136W, strain idh2, stronger effect = lower value 1.01 | S. cerevisiae deletion strains, locus YOR144C, strain elg1, stronger effect = lower value 1.01 | S. cerevisiae deletion strains, locus YOR184W, strain ser1, stronger effect = lower value 1.01 | S. cerevisiae deletion strains, locus YOR265W, strain rbl2, stronger effect = lower value 1 | S. cerevisiae deletion strains, locus YOR270C, strain vph1, stronger effect = lower value 0.98 | S. cerevisiae deletion strains, locus YOR290C, strain snf2, stronger effect = lower value 0.992 | S. cerevisiae deletion strains, locus YOR316C, strain cot1, stronger effect = lower value 1.01 | S. cerevisiae deletion strains, locus YPL051W, strain arl3, stronger effect = lower value 0.991 | S. cerevisiae deletion strains, locus YPL078C, strain atp4, stronger effect = lower value 0.981 | S. cerevisiae deletion strains, locus YPL106C, strain sse1, stronger effect = lower value 1.02 | S. cerevisiae deletion strains, locus YPL240C, strain hsp82, stronger effect = lower value 1.01 | S. cerevisiae deletion strains, locus YPR119W, strain clb2, stronger effect = lower value 1.01 | S. cerevisiae deletion strains, locus YPR141C, strain kar3, stronger effect = lower value 1 | S. cerevisiae deletion strains, locus YPR163C, strain tif3, stronger effect = lower value 1.02 | S. cerevisiae deletion strains, locus YPR167C, strain met16, stronger effect = lower value 1.02 | S. cerevisiae deletion strains, strain wtn01, stronger effect = lower value 1.02 | S. cerevisiae strains, strain wild type, stronger effect = lower value 1.01

Reference: PubChem BioAssay AID1159580 (chemical genetic matrix, 2015)
